# Laboratory results taken from PubChem BioAssay AID887 (National Center for Advancing Translational Sciences (NCATS), 2007).
# Where “and” joins values, the source holds several entries; their conditions need not be identical. Identical values can stand only once. Hit rate of the full screen: of about 74,000 compounds, about 1,100 (1.5%) were called active. Roughly 5% stayed inconclusive and do not appear here. Calls come from the whole dose curve; as a rule, active = well fitted inhibition curve with a large enough effect; inconclusive = small, poorly fitted or top-dose-only effect; inactive = no such curve, though single readings can be large or run the other way. The sample as a whole holds a higher share of actives than the screen did.
# Biological target: Polyunsaturated fatty acid lipoxygenase ALOX15 (Homo sapiens) (UniProt P16050)
# Sequence (P16050 whole entry, looked up): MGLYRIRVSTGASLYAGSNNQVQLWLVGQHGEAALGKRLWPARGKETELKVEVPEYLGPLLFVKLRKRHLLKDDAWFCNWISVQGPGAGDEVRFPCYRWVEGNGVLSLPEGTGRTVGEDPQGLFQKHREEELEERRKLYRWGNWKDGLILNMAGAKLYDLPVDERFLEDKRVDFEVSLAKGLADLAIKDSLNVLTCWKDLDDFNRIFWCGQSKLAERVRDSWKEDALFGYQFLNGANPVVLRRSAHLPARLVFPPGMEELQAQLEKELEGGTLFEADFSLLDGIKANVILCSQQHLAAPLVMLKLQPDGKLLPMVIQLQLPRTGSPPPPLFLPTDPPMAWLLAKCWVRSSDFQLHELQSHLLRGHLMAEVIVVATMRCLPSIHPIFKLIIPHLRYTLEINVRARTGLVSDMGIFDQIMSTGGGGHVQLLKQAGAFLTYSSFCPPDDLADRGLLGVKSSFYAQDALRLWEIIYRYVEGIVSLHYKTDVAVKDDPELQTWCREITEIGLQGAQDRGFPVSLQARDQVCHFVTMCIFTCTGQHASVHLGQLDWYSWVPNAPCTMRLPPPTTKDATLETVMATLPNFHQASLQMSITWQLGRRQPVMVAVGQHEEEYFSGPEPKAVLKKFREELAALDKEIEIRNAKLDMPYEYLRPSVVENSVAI
# Test: qHTS Assay for Inhibitors of 15-hLO (15-human lipoxygenase); note: nearly all actives have a fitted effect of over 55% in size
# Conditions: purified 15hLO-1, xylenol orange hydroperoxide absorbance; series mostly up to 57.1 µM; activity change, negative = inhibition: at the top concentration
# From the text: Assay Overview: NIH Molecular Libraries Screening Centers Network [MLSCN] NIH Chemical Genomics Center [NCGC] MLSCN Grant: MH081283-01A1 PI Name: Holman, T.R., University of California, Santa Cruz Human lipoxygenase 15hLO-1 is a member of the closely related lipoxygenase family of enzymes which catalyze the site-specific oxidation of arachidonic acid to various hormone precursor molecules and as such is a candidate for drug development in a variety of disease areas, such as cancer and inflammation. Inhibition of 15hLO-1 activity was screened by utilizing arachidonic acid as a substrate. The extent of hydroperoxide product formation was measured by a secondary chromogenic reaction in which xylenol orange (XO, Sigma-Aldrich, cat. number 39,818-7) reacts with the ferric ions produced from the reaction between the hydroperoxide and ferrous ions. The Fe(III)-XO complex is characterized with red-shifted absorbance at 560 nm. A purified preparation of human 15hLO-1 was supplied by Professor Ted Holman, University of California, Santa Cruz.
# Assay Protocol: Buffer: 25 mM Hepes pH 7.5, 0.01% Triton X-100. Reagents/Controls: Buffer in columns 3 and 4 as negative control (no enzyme). Substrate solution: 50 uM arachidonic acid (Sigma-Aldrich, St. Louis, MO) final concentration dispensed throughout the plate. Enzyme: 40 nM 15hLO-1 final concentration in columns 1, 2, 5-48. Column 1 is neutral (100% activity). Column 2 contained pin-transferred titration of NDGA (nordihidroguaiaretic acid, Sigma-Aldrich, N 5023, top concentration 10 mM in DMSO, then 1:2 dilution in duplicate). (Dilution factor: 23 nL into 4 uL.) Chromogenic detection reagent (divalent iron/xylenol orange, Fe-XO): 200 uM xylenol orange plus 300 uM ferrous ammonium sulfate prepared freshly in 50 mM sulfuric acid. Assay Steps: Three uL of enzyme were dispensed to 1536-well Greiner black clear bottom plates. Compounds and controls (23 nL) were transferred via Kalypsys PinTool. The plates were incubated for 15 min at room temperature, and then 1 uL of substrate solution was added to start the reaction. After room temperature incubation for 6 minutes, 4 uL of Fe-XO solution was added to each well followed by a short spin (1000 rpm, 15 sec) and the plates were then incubated for 30 min. The absorbance at 405 and 573 nm were measured using ViewLux (Perkin-Elmer) High-throughput CCD imager and absorbance protocol settings. The 573-to-405 absorbance ratio was used to compute reaction progress.
# % is set by controls: 0 for no effect and ±100 for the full control effect; potency is the fitted concentration of half-maximal effect.
SMILES,"activity change, negative = inhibition",Potency
Cc1cccc(Br)c1,1.29% (inactive),–
Nc1ncn(C2OC(CO)C(O)C2O)c(=O)n1 (stereo not drawn),0.0711% (inactive),–
CC(C)=CCC/C(C)=C/CO/N=C1/C[C@@H](O)[C@@H](O)[C@@H]2[C@@H]3C(=O)N(C(C)(C)C)C(=O)[C@H]3CC[C@H]12,-9.71% [at 11.4 µM] (inactive),–
CC(=O)OCC(=O)[C@@]1(O)CCC2C3CCC4=CC(=O)CC[C@@]4(C)[C@]3(F)C(O)C[C@]21C (stereo partly drawn),-0.0872% (inactive),–
CCOC(=O)CSC1=C(C#N)C(c2ccco2)C(C(=O)OCc2ccccc2)=C(C)N1 (stereo not drawn),-23.2% (inactive),–
CC(=O)OCC1OC(C#CCCCc2ccccc2)C=CC1OC(C)=O (stereo not drawn),-1.12% [at 11.4 µM] (inactive) and 1.25% [at 11.4 µM] (inactive),–
CO[C@H]1COC(=O)C/C=C\[C@H](C)COC(=O)[C@@H](OCc2ccccc2)/C=C\[C@@H]1C,5.89% [at 11.4 µM] (inactive),–
Cn1c(COc2ccc(Cl)cc2)nc2ccccc2c1=O,–,25.1 µM (active)
CC(C)C1=CC2=CC[C@@H]3[C@](C)(CO)CCC[C@]3(C)C2CC1 (stereo partly drawn),–,1.58 µM (active)
O=C1NS(=O)(=O)c2ccccc21,-9.99% (inactive),–
O=C(O)[C@@H](O)Cc1ccccn1,2.76% [at 11.4 µM] (inactive),–
CN1CCC(CNC(=O)c2ccc(-n3c(=O)c(=O)[nH]c4ccccc43)cc2)CC1,-7.95% (inactive),–
CO[C@H]1COC(=O)[C@@H](C)NC(=O)C/C=C\[C@@H](C)[C@H](OC)COC(=O)C/C=C\[C@@H]1C,-1.15% [at 11.4 µM] (inactive),–
Cc1ccc2nc(CC(=O)c3ccc4ccccc4c3)c(=O)[nH]c2c1,-4.04% [at 11.4 µM] (inactive),–
CC(=O)N1CCN(c2ccc(NCc3ccc(C(C)C)cc3)cc2)CC1,–,12.6 µM (active)
CCOC(=O)[C@]1(C(/C=C/c2ccco2)NC(=O)OC)CCCC1=O (stereo partly drawn),5.21% [at 11.4 µM] (inactive),–
C[C@@H]1/C=C\CC(=O)OC[C@H]2O[C@@H](C=C[C@@H]2O)[C@H](C)/C=C\CC(=O)OC[C@H]2O[C@H]1C=C[C@@H]2O,5.92% [at 11.4 µM] (inactive),–
c1ccc(CSc2nnc(-c3ccco3)c(-c3ccco3)n2)cc1,–,6.31 µM (active)
CCCCc1nc2ccccc2c(=O)n1NC(=O)c1c(O)c2cccc3c2n(c1=O)CC3,inactive,–
COc1ccc2[nH]cc(CCNc3ncnc4ccc(-c5ccc(C(=O)N(C)C)cc5)cc34)c2c1,-25.2% (inactive),–
COc1ccc(-c2nnc(SC(C)C#N)o2)cc1 (stereo not drawn),1.19% (inactive),–
CCCc1[nH]nc2c1C(c1ccc(Br)s1)C(C#N)=C(N)O2 (stereo not drawn),–,15.8 µM (active)

SMILES,"activity change, negative = inhibition",Potency
CC(C)[C@@H](OCc1ccccc1)[C@H](C)/C=N\OC[C@@H](C)[C@H](OCc1ccccc1)C(C)C,-0.92% [at 11.4 µM] (inactive),–
C=CCOC(=O)C(C(C)=O)C(NC(=O)OC)c1ccccc1 (stereo not drawn),13.9% [at 11.4 µM] (inactive),–
Cc1c(NC(=O)C(C)OC(=O)c2cc3c4ccccc4n(C)c3s2)c(=O)n(-c2ccccc2)n1C (stereo not drawn),–,31.6 µM (active)
CC(C)=CC1C(C(=O)O)C1(C)C (stereo not drawn),-4.04% (inactive),–
COc1ccc(-c2n[nH]c(C)c2-c2ccc(OC)c(OC)c2)c(O)c1,-23.3% (inactive),–
CC(C)CN1CCc2nc(-c3ccccc3)c3c(c2C1)COC(C)C3 (stereo not drawn),-12.9% [at 11.4 µM] (inactive),–
COCC(=O)N1CCC2(CCCN(c3ccccc3)C2)CC1,-7.85% (inactive),–
COc1cc(C(=O)Nc2oc(-c3ccccc3)c(-c3ccccc3)c2C#N)cc(OC)c1OC,-4.42% (inactive),–
COC1[C@H](OC(N)=O)C(O)[C@H](Oc2ccc3c(O)c(NC(=O)c4ccc(O)c(CC=C(C)C)c4)c(=O)oc3c2C)OC1(C)C (stereo partly drawn),-28.3% (inactive),–
OCCCNC(c1ccccc1)c1ccc(O)cc1 (stereo not drawn),-11% (inactive),–
COc1ccc(/C=C/C(=O)c2ccc(OC)cc2O)cc1,-1.36% [at 11.4 µM] (inactive),–
CC(=O)OCC(=O)[C@@]1(O)CCC2C3CCC4=CC(=O)CC[C@]4(C)C3C(=O)C[C@]21C (stereo partly drawn),3.23% (inactive),–
Cc1cc(C)cc(C#CC2C=CC(Oc3ccc(C4CCCC4)cc3)C(CO)O2)c1 (stereo not drawn),-14.1% [at 11.4 µM] (inactive),–
CCn1c(SCC(=O)NCC2CCCO2)nc2cc(S(=O)(=O)N3CCCCC3)ccc21 (stereo not drawn),4.12% (inactive),–
CCOC(=O)N/N=C1/C[C@@H](O)[C@@H](O)[C@@H]2[C@@H]3C(=O)N(CC)C(=O)[C@H]3CC[C@H]12,0.206% [at 11.4 µM] (inactive),–
O=C1OCCC=C1[C@@H](O)CCc1ccccc1,9.13% [at 11.4 µM] (inactive),–
CN(CCOc1ccc(CC2SC(=O)NC2=O)cc1)c1ccccn1 (stereo not drawn),1.32% (inactive),–
Cn1c(=O)n2n(c1=O)[C@H]1[C@H](O)[C@H]3O[C@H]3C(=O)[C@H]1CC2,-1.89% [at 11.4 µM] (inactive),–
Oc1ccc(-c2csc(Nc3cccnc3)n2)cc1,-7.34% (inactive),–
Cc1cc(C)c2nc(N3CCCC3)c(C#N)cc2c1,–,2 µM (active)
CCC(=O)Nc1sc(C(=O)N2CCCCC2)c(C)c1C#N,-0.853% (inactive),–
